According to PubChem BioAssay AID1259312 (Keith Lab, Institute of Cancer Science, University of …, 2017):
Values joined by “and” are separate entries in the source; they are usually repeats but may differ in a detail not shown here. Identical values can stand only once. The campaign covered roughly 4,500 compounds. About 200 (4.4%) were called active.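 The calls were made as follows: active = cell survival measured by absorbance rises more than 2.5-fold over infected cells without compound; inactive = the rest.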 This excerpt belongs to a sample that is enriched for actives. More than one record can exist for a structure, and the calls need not agree.

experiment: survival after telomere uncapping, modulators, primary screen, cell-based (AID 1259312); details: HCT116 + Ad-hTR-mut, MTT, 5 d; at 10 µM, stronger effect = higher value;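 also: virus expresses mutant telomerase RNA that uncaps telomeres and kills cells; compound added 2 days after infection so exposure lasts 3 days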

Structure (SMILES) | fold change
N#CC(C(N)=S)=P(c1ccccc1)(c1ccccc1)c1ccccc1 | -1.25 (inactive)
NC(=O)CSc1nnc(SCC(N)=O)s1 | -3.2 (inactive)
CCOC(=O)c1c(NC(=O)c2ccco2)sc(C(=O)N2CCCC2)c1C | -2.09 (inactive)
COCCNC(=O)C(=O)NCCC1=CCCCC1 | 1.05 (inactive)
CCOC(=O)C1=C(C)NC2=C(C(=O)CCC2)C1c1ccc(CC)s1 (stereo not given) | -1.61 (inactive)
C=CC[C@H]1CC=C[C@H](CC=C)N1C(C)=O | -1.11 (inactive)
CC(=O)[C@H]1CC[C@H]2[C@@H]3CCC4=CC(=O)CC[C@]4(C)[C@H]3CC[C@]12C | 1.4 (inactive)
CCCCOc1ccc(C2C(C#N)=C(N)Nc3oc(OC)nc32)cc1CCC (stereo not given) | -1.87 (inactive)
O=C(Nc1ccccc1)Nc1ccc2c(c1)OCCO2 | -1.3 (inactive)
N#CC1(C#N)C(c2ccc(Cl)cc2Cl)C(C(=O)c2ccccc2)N2c3ccccc3C=CC21 (stereo not given) | 1.29 (inactive)
NCCCCn1ccnc1 | 2.97 (active)
N#Cc1c(N)sc2c1CCCCC2 | 3 (active)
O=S(=O)(Nc1ccc(Br)cc1)c1ccc(Cl)cc1 | 1.91 (inactive)
O=C(N=Nc1c(O)[nH]c2ccccc12)c1cc(-c2ccco2)[nH]n1 | inactive
O=C(O)CCSc1ncnc2ccccc12 | -3.11 (inactive)
Fc1ccc(-c2csc(N3CCN(CCCN4c5ccccc5Sc5ccc(C(F)(F)F)cc54)CC3)n2)cc1 | 1.16 (inactive)
Cc1nc2ccc3ccccc3c2s1 | -2.18 (inactive)
O=C(COc1ccc(Cl)cc1Cl)NCC1CCCO1 (stereo not given) | -1.41 (inactive)
O=C(Cc1cccs1)NC1CCCC1 | -3.03 (inactive)
Cc1nccn1CCC1CCNCC1 | 3.27 (active)
O=c1/c(=C\c2ccco2)sc2nnc(-c3ccccc3)n12 | -1.37 (inactive)
CCOC1(C)OC2CCC(CC)OC2O1 (stereo not given) | 1.54 (inactive)
Oc1c(Cl)cc(Cl)cc1C=Nc1ccc(Cl)cc1Cl | inactive
N#Cc1cnn2cc([N+](=O)[O-])cnc12 | -1.15 (inactive)
Oc1[nH]c(=S)sc1/C=C/C=C/C=Nc1ccccc1 | inactive

Structure (SMILES) | fold change
O=S(=O)(Nc1ccc(F)c(Cl)c1)c1ccc(Cl)cc1 | 2.99 (active)
OC[C@H]1O[C@@H](OC[C@H]2O[C@@H](O)[C@H](O)[C@@H](O)[C@@H]2O)[C@H](O)[C@@H](O)[C@@H]1O | -1.38 (inactive)
S=c1[nH]nc(-c2ccccc2)n1C1CCCCC1 | 1.07 (inactive)
O=C(O)CCCc1c[nH]c2ccccc12 | 3.42 (active) and -1.18 (inactive)
O=S1(=O)CCC(SCc2nnc(-c3ccccc3)o2)C1 (stereo not given) | -1.78 (inactive)
COc1ccc(CC2=CN(C)CC3=C2OC(N)=C(C#N)C3c2ccc(OC)cc2)cc1 (stereo not given) | 1.19 (inactive)
OC[C@@H]1O[C@H](O[C@H]2O[C@H](CO[C@H]3O[C@H](CO)[C@H](O)[C@H](O)[C@H]3O)[C@@H](O)[C@H](O)[C@H]2O)[C@H](O)[C@H]1O | 2.81 (active)
CCc1cc(C=C(Cl)Cl)oc(=O)c1C | -1.84 (inactive)
Brc1cccc(-c2nnc(SCc3ccon3)o2)c1 | -2.29 (inactive)
CC(Nc1cc(Cl)ccc1[N+](=O)[O-])C12CC3CC(CC(C3)C1)C2 (stereo not given) | -1.01 (inactive)
CC(C(=O)Nn1cnnc1)N1C(=O)c2ccccc2C1=O (stereo not given) | -8.91 (inactive)
O=C1CN(C(=O)Cn2c(=O)oc3ccccc32)c2ccccc2N1 | -1.03 (inactive)
Cc1ccc(-c2c(C#N)c(N)nc3c2CCCC3)c(C)c1 | 1.09 (inactive)
O=S(=O)(Nc1cccc2ccccc12)N1CCCCC1 | -1.29 (inactive)
CC12CCC(=O)C=C1CCC1C2CCC2(C)C1CC[C@@]21OCOC12COCO2 (stereo not given in full) | 3.17 (active)
CCOC(=O)C(C(C)=O)C(C(C)=O)C(=O)OCC (stereo not given) | 1.67 (inactive)
O=[N+]([O-])c1ccc(Cl)cc1NCCO | 2.39 (inactive)
CN1C(=O)/C(=C2\SC(=S)N(CCS(=O)(=O)O)C2=O)c2ccccc21 | 4.3 (active)
CC1CCN(S(=O)(=O)c2ccc(Cl)cc2)CC1 | 1.93 (inactive)
N=C(N)SCc1csc(N)n1 | 1.98 (inactive)
CC12CC3CC(C)(C1)CC(CC(=O)NCC14CC5CC(CC(C5)C1)C4)(C3)C2 | 3.05 (active)
N#C/C(=C\c1ccc2c(c1)OCO2)c1ccccn1 | -2.23 (inactive)
Cn1c(SCc2nc3ccc([N+](=O)[O-])cc3[nH]2)nc2ccccc21 | -1.29 (inactive)
Clc1ccc(CSc2nnc(-c3cccc(Br)c3)o2)c(Cl)c1 | 2.77 (active)
CCOC(=O)c1sc(N)nc1C | 1.75 (inactive)

Structure (SMILES) | fold change
O=C(CC(c1ccc(Cl)c(Cl)c1)C1CCCCCC1=O)c1ccc(Cl)cc1 (stereo not given) | -1.72 (inactive)
CCc1sc(C(C2C(=O)CC(C)(C)CC2=O)C2C(=O)CC(C)(C)CC2=O)cc1[N+](=O)[O-] | 3.11 (active)
S=C(c1ccc(-c2ccc(Br)cc2)o1)N1CCOCC1 | 1.09 (inactive)
CN1C(=O)C(=O)c2cc(Br)ccc21 | -1.19 (inactive)
Cn1c2c(c(=O)[nH]c1=O)C(c1ccccc1)C1=C(N2)c2ccccc2C1=O (stereo not given) | -6.31 (inactive)
O=c1[nH]nc(CSCc2csc(-c3ccccc3)n2)[nH]1 | inactive
O=[N+]([O-])c1ccc(NCCCn2cnc3ccccc32)nc1 | 1.16 (inactive)
CC[C@H](/C=C/[C@@H](C)[C@H]1CC[C@H]2[C@@H]3CC=C4C[C@@H](O)CC[C@]4(C)[C@H]3CC[C@]12C)C(C)C | -1.34 (inactive)
CCN(CC)CCNc1ccc(Cl)cc1[N+](=O)[O-] | 3.03 (active)
CC(C)(C)c1cc(Cl)cc(Cc2cc(C(C)(C)C)c(O)c(C(C)(C)C)c2)c1O | -1.42 (inactive)
CN(C)CCCNc1ccc([N+](=O)[O-])cc1Cl | 3.8 (active)
S=c1n(CN2CCOCC2)nnn1C1CCCCC1 | 1.01 (inactive)
O=c1[nH]c(/C=C/c2ccc(Br)cc2)c([N+](=O)[O-])c(=O)[nH]1 | 3.45 (active)
CC1SC2(C(=O)Nc3ccccc32)N(c2cccc(Br)c2)C1=O (stereo not given) | -4.19 (inactive)
C=CCN1C(=O)/C(=C2\SC(=S)N(CCC)C2=O)c2ccccc21 | -1.1 (inactive)
N#CCS/C(SCC(=O)c1ccc2c(c1)OCO2)=C(/C#N)C(=O)c1ccc2c(c1)OCO2 | 2.84 (active)
O=c1[nH]c2ccccc2[nH]c1=O | 5 (active)
CCOc1ccc2c(c1)-c1c(ssc1=Nc1ccc(Cl)cc1C)C(C)(C)N2 | -1.6 (inactive)
C1CCN(c2nc3nonc3nc2N2CCCC2)C1 | -1.59 (inactive)
Cc1cccc(N2CCC(N=CN3CCOCC3)=N2)c1 | 2.57 (active)
Nc1nc(SCC(=O)Nc2ccc(Br)cc2)sc1C(=O)Nc1nccs1 | -1.48 (inactive)
CN1CCC2(CC1)C(C#N)=C(N)Oc1n[nH]c(-c3ccccc3)c12 | 3.65 (active)
CC(=O)Nc1sc2c(c1C(N)=O)CCCC2 | -1.98 (inactive)
Cc1cc(NC(=O)c2n[nH]c(=O)c3ccccc23)no1 | -1.69 (inactive)
O=C(c1cccs1)[C@H]1CCCC[C@H]1C(=O)O | 1.2 (inactive)

Structure (SMILES) | fold change
NCCNC(=O)c1nonc1N | 1.63 (inactive)
CCCOc1ccc(N/C(N)=N/c2nc(C)cc(C)n2)cc1 | -3.48 (inactive)
C=CCOC(=O)c1sc(NC(=O)c2ccco2)nc1C | -1.45 (inactive)
O=C1CCC(=O)N1CCCCCCN1C(=O)CCC1=O | -1.37 (inactive)
NS(=O)(=O)c1cc(C(=O)O)c(Cl)cc1Cl | -1.78 (inactive)
CCOC(=O)CN(C1=NS(=O)(=O)c2ccccc21)c1ccccc1 | 1.02 (inactive)
O=c1cc(-c2ccc(O)c(O)c2)oc2cc(OC3OC(CO)C(O)C(O)C3O)cc(O)c12 (stereo not given) | -1.76 (inactive)
COc1cc(OC)cc(C2SC(N)=C(C#N)C(N)=C2C#N)c1 (stereo not given) | -1.62 (inactive)
Nc1cc(N2CCOCC2)ccc1[N+](=O)[O-] | 3.38 (active)
N#Cc1sc2nc3c(cc2c1N)CCCC3 | 1.19 (inactive)
N#CC1=C(N)Oc2ccc(N)cc2C1c1cccnc1 (stereo not given) | 2.15 (inactive)
O=C(O)c1[nH]ncc1[N+](=O)[O-] | 1.94 (inactive)
O=C(Nc1ccc(I)cc1)C1CCCN1C(=O)c1cccs1 (stereo not given) | 1.51 (inactive)
O=C1ON=C(c2ccccc2)/C1=C/N1CCCCC1 | -1.47 (inactive)
CC1(C)O[C@@H]2[C@H](O1)[C@@H](CO)O[C@H]2n1cnc2c(N)ncnc21 | -1.14 (inactive)
C/C(Cn1nnc2ccccc21)=N\NC(=O)c1c[nH]c2ccccc12 | -2.58 (inactive)
S=c1[nH]nc(Cc2cccc3ccccc23)o1 | -2.84 (inactive)
O=S(=O)(c1ccccc1)N1CCc2ccccc21 | -1.19 (inactive)
COc1ccc(CC2=CN(C)CC3=C2OC(N)=C(C#N)C3c2ccc(OC)c(OC)c2)cc1OC (stereo not given) | -1.28 (inactive)
CCCCCCC1(C)OCO/C1=C\C[N+](C)(C)C (stereo not given) | -1.62 (inactive)
COc1ccc(C2C3CCC=C3C(C#N)=C(N)C2(C#N)C#N)c(OC)c1 (stereo not given) | 1.26 (inactive)
O=S(=O)(Nc1cc(Cl)cc(Cl)c1)c1cccs1 | -1.41 (inactive)
Clc1cccc(Cl)c1-c1noc(CSc2nc3ccccc3s2)n1 | -1.38 (inactive)
COCCNS(=O)(=O)c1cc(Cl)ccc1Cl | 2.95 (active)
c1ccc(-c2nc(-c3ccccn3)nc(-c3ccccn3)n2)nc1 | 3.31 (active)
